CF NFkB block – cystic fibrosis NF-kB activation inhibition; 360,000 compounds, 0.86% hits; AID 588850; inhibition, % at 5 µM; KKLEB NF-kB-GFP reporter, PAF-induced, GFP fluorescence overnight;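 active = at least 50% inhibition at 5 µM, scaled per plate between neutral and stimulator controls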;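 also: PAF is a Pseudomonas aeruginosa culture filtrate used as stimulus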
KKLEB tox – CF airway cell cytotoxicity counter-screen; 360,000 compounds, 0.36% hits; activity change (cytotoxicity), % at 5 µM; KKLEB CF airway cells viability, ATPlite luminescence, overnight; stronger effect = lower value; cells stimulated with P. aeruginosa culture filtrate; AID 602141;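 active = corrected activity change at or below -50% at 5 µM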
CHOP inh – blocks CHOP induction under ER stress | inhibition, % at 10 µM | 220,000 compounds, 3.8% hits | CHO-K1 CHOP-promoter luciferase, tunicamycin-induced, 15-18 h | AID 2732;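 active = compounds that reduced the stress-induced luciferase reporter signal by more than about 70% of percent inhibition, limit read from the data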
Peg3 prom inh – Peg3 promoter activity inhibition; inhibition, % at 20 µM; 360,000 compounds, 1.7% hits; AID 588405; HeLa PEG-Prom luciferase reporter, luminescence, overnight;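 active = inhibition of at least 50% at 20 µM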
MITF TRPM1 inh – inhibitors of MITF-driven TRPM1 promoter in melanoma cells; 330,000 compounds, 0.83% hits; SK-MEL-5 TRPM1 promoter luciferase, 24 h; inhibition, % at 12.5 µM;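 active = mean inhibition across replicates of 60% or more, whatever share of single replicates reaches that level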
HIF-2a inh – HIF-2a inhibition; 786-0 RCC cells HIF-2a reporter, luciferase luminescence, overnight; inhibition, % at 18.8 µM; 360,000 compounds, 0.72% hits;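 active = inhibition of the luminescence signal of 40% or more relative to plate controls, in a single-dose primary screen at 18.75 µM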
Large screens that a line does not name were inactive. This is a sample that favours compounds with a hit; in the whole collection about 4.3% have one here.

Cc1nc(N2CCc3ccccc3C2)[nH]c(=O)c1Cc1ccccc1	CHOP inh 78
COc1cc(/C=C2/SC(=Nc3ccc(O)cc3)NC2=O)ccc1O	CF NFkB block 71
COc1ccc(CC(=O)Nc2cccc(S(=O)(=O)N3CCCCCC3)c2)cc1OC	CHOP inh 71
CCOC(=O)c1[nH]c(COC(=O)c2ccccc2NC(=O)c2ccco2)c(C(=O)OCC)c1C	CHOP inh 81.3
Cc1cc(NC(=O)CSc2nc3c(sc4ccccc43)c(=O)n2CCCN2CCOCC2)n[nH]1	Peg3 prom inh 90
C/C(=N\Nc1nc(-c2ccccn2)nc2ccccc12)c1ccc(F)cc1	none
Cc1ccc(/C=N/NC(=O)c2cc(-c3ccncc3)nc3ccccc23)o1	none (no result: CHOP inh)
CC(C)C[C@H]1CN=C(Nc2ccccc2)N1CC1CCCC1	none (no result: CHOP inh)
Cc1cc(NC(=O)CSc2nc3c(sc4ccccc43)c(=O)n2CCc2ccccc2)n[nH]1	none
Cc1ccc(SCC(=O)Nc2cccc(-c3nnc(-c4ccco4)o3)c2)cc1	CHOP inh 70.7
Cc1c(Cl)ccc2c(C(=O)NC(C)c3ccncc3)cc(-c3ccncc3)nc12 (stereo unspecified)	CHOP inh 79 (no result: CF NFkB block, KKLEB tox, Peg3 prom inh, MITF TRPM1 inh, HIF-2a inh)
Cc1ccc(C(=O)/C=C/C(=O)c2ccc(C)cc2)cc1	CF NFkB block 78, KKLEB tox -67, CHOP inh 106, Peg3 prom inh 112
COc1cc(-n2c(N)c(C(=O)NCc3ccco3)c3nc4ccccc4nc32)cc(OC)c1OC	none
CC(=O)N1c2ccc(S(=O)(=O)NCC3CCC(C(=O)Nc4cc(C)ccn4)CC3)cc2CC1C (stereo unspecified)	Peg3 prom inh 88 (no result: CHOP inh)
C=CCOc1nc(-c2ccncc2)nc2ccccc12	CHOP inh 71
COc1ccc(Br)cc1C(=O)Nc1ccc(NC(=O)c2ccco2)cc1	none
Cc1ccc(C(=O)NNC2=Nc3cccc4cccc2c34)cc1	CHOP inh 89
CCC(=O)N1CCN(c2nc3ccccc3s2)CC1	none
O=C(Nc1nc2ccccc2s1)C1CCCO1 (stereo unspecified)	none
COC(=O)C(Cc1ccc(O)cc1)NC(=O)C(C)NC(=O)c1ccc(C(C)(C)C)cc1 (stereo unspecified)	none (no result: CHOP inh)
CCCCCCOC(=O)C[N+](C)(C)CCOC1CC2CCC1(C)C2(C)C (stereo unspecified)	none
NS(=O)(=O)c1ccc(CCNC(=O)COC(=O)C2COc3ccccc3O2)cc1 (stereo unspecified)	none (no result: CHOP inh)
Fc1ccc(Cn2c(-c3cscn3)nc3ccccc32)c(Cl)c1	CHOP inh 93.8
O=C(O)c1cccc(Nc2nc(-c3ccc([N+](=O)[O-])cc3)nc3ccccc23)c1	none (no result: CHOP inh)
CC(C)CC(=O)NC(NC(=S)Nc1sc2c(c1C#N)CCCC2)C(Cl)(Cl)Cl (stereo unspecified)	CHOP inh 79
O=C1NC(=Nc2ccccc2)S/C1=C\C=C\c1ccco1	CHOP inh 87
O=C(Nc1ccc(N2CCN(C(=O)c3ccccc3)CC2)c(Cl)c1)c1ccc(Br)o1	CHOP inh 85, Peg3 prom inh 50
CCc1nnc(SCC(=O)NC2CCCCC2)nc1CC	Peg3 prom inh 77
CCOc1ccc(NC(=O)c2ccc(F)cc2F)cc1	none (no result: CHOP inh)
COc1ccc(C(C(=O)NCC2CCCO2)N(Cc2cccs2)C(=O)c2snc(C(N)=O)c2N)cc1OC (stereo unspecified)	none (no result: CHOP inh)
COc1cccc(/C=N/Nc2nc3ccccc3[nH]2)c1O	none
O=S(=O)(c1cccc(NC(=S)N2CCN(c3cccc(Cl)c3)CC2)c1)C(F)F	CHOP inh 70
O=C(NCC1CCCO1)c1cc2ccccc2nc1Cl (stereo unspecified)	none
Cc1cccc(C)c1NC(=O)CN(C)C(=O)c1ccccc1OCc1ccc(F)cc1	none (no result: CHOP inh)
COC(=O)C(Sc1ccc(Cl)cc1)C1SC(=S)N(Cc2ccccc2)C1=O (stereo unspecified)	CF NFkB block 58 (no result: CHOP inh, MITF TRPM1 inh)
COc1ccc(C(=O)c2ccc(Cl)c([N+](=O)[O-])c2)cc1	CF NFkB block 63.7, MITF TRPM1 inh 64.0
O=C(Cc1csc(-c2ccccc2)n1)Nc1ccc(C(F)(F)F)cc1	CHOP inh 83
Nc1cc2c(cc1C(=O)c1ccccc1)OCCO2	none
O=C(CN(c1ccc(Cl)cc1)S(=O)(=O)c1ccccc1)N1CCN(c2ccccc2)CC1	CHOP inh 73
COc1ccc(C2=Cc3ccccc3C(CC(=O)C3CC3)N2c2ccc(-c3cc(OC)c(OC)c(OC)c3)cc2)cc1 (stereo unspecified)	none (no result: CF NFkB block, KKLEB tox, CHOP inh, Peg3 prom inh, MITF TRPM1 inh)
O=C(NCC(=O)N(c1ccccc1)C(C(=O)NC1CCCCC1)c1cccnc1)c1cccs1 (stereo unspecified)	CHOP inh 85.6
COC(=O)c1cccc(-n2nnnc2SCC(=O)Nc2nc3c(s2)CCCC3)c1	CHOP inh 88
O=C(OCc1cn([C@@H]2CN(Cc3cccs3)[C@@H](c3ccc(Cl)cc3)C[C@H]2O)nn1)c1ccccc1	none (no result: CHOP inh, MITF TRPM1 inh)
CCCC(NC(=S)NCC1CCCO1)C12CC3CC(CC(C3)C1)C2 (stereo unspecified)	CHOP inh 83
CC(C)(Sc1cc(C(C)(C)C)c(O)c(C(C)(C)C)c1)Sc1cc(C(C)(C)C)c(O)c(C(C)(C)C)c1	none
Nc1ccc(C(=O)Nc2ccc(Nc3ccncc3)cc2)c([N+](=O)[O-])c1	none (no result: CHOP inh, MITF TRPM1 inh)
Clc1ccc(-c2cnc(Oc3ccccc3)nc2)cc1	none
Cc1ccc(C2=NNC(=O)C(c3ccc(Cl)cc3)C2)cc1 (stereo unspecified)	CHOP inh 96
Cc1ccc(-n2nc3c([n+]2[O-])CCc2c-3no[n+]2[O-])cc1	CHOP inh 90
COCC(=O)O[C@]1(CCN(C)CCCc2nc3ccccc3[nH]2)CCc2cc(F)ccc2[C@@H]1C(C)C	Peg3 prom inh 90
Oc1ccc(Cl)c2cccnc12	none (no result: CHOP inh)
Cc1ccc(N2CCN(C(=O)C(=O)c3cccc(Br)c3)CC2)cc1	none (no result: CF NFkB block, KKLEB tox, CHOP inh, Peg3 prom inh, MITF TRPM1 inh)
CC1CCC(C(C)C)C(OCC(O)CNC(C)c2ccccc2)C1 (stereo unspecified)	CHOP inh 93, Peg3 prom inh 106
C=CCN(Cc1ccc(OC)c(OC)c1)C(=O)c1cc2cc(F)ccc2[nH]1	none (no result: CHOP inh)
Cc1ccc(-c2csc(NC(=O)CCNC(=O)c3ccc(Cl)cc3)n2)cc1	none
CC(/C=N/NC(=O)c1cc(-c2cccs2)[nH]n1)=C\c1ccccc1	CHOP inh 91
Cc1cc(C)c2nc(NNC(=O)c3ccc(S(=O)(=O)N4CCc5ccccc5C4)cc3)sc2c1	Peg3 prom inh 75, MITF TRPM1 inh 78
O=C(COC(=O)c1ccc(S(=O)(=O)N2CCOCC2)cc1)Nc1ccccc1OC(F)F	none (no result: CHOP inh)
CN(C)C1CCN(Cc2cc(COCc3ccccc3)c3cccnc3c2O)C1 (stereo unspecified)	MITF TRPM1 inh 73 (no result: CHOP inh)
NNC(=O)c1cccc(COc2ccccc2Br)c1	none
Oc1ccc(C[C@@H]2CNCCN2CCC23CC4CC(CC(C4)C2)C3)cc1	Peg3 prom inh 51 (no result: CHOP inh)

Source: PubChem (several laboratories)
